Rows were chosen to be rich in hits. Some 18% of all compounds tested hit in one or more screens of this group.
TDP1 block: TDP1 (human) enzyme inhibition; Q9NUW8; recombinant TDP1, AlphaScreen DNA substrate cleavage; Potency, µM (top dose mostly 130 µM), most hits filed as inhibitors; actives 0.28% (n = 350,000); note: nearly all actives have a fitted effect of over 40% in size
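Here, a 5' biotin and 3' phosphotyrosine-FITC DNA oligonucleotide reports Tdp1 activity: intact substrate bridges AlphaScreen beads, while cleavage leaves a 3' phosphate and drops signal. All incubations at room temperature.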
DT40 TDP1 no CPT: qHTS for Inhibitors of human tyrosyl-DNA phosphodiesterase 1 (TDP1): qHTS in cells in absence of CPT; actives 15% (n = 420,000); Potency, µM (series often up to 46.2 µM), usual class: inhibitors; DT40 Tdp1-/- hTDP1 cells, no CPT, ATP luminescence, 48 h; note: nearly all actives have a fitted effect of over 55% in size
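DT40 Tdp1-/-;hTDP1 cells, no CPT (DMSO vehicle only), 400 cells/well; compounds pin-transferred; ≥48 hr, 37 °C; CellTiter-Glo 30 min RT dark, luminescence read.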
VDR inh: inhibitors of human vitamin D receptor. AID 504847. actives 0.93% (n = 400,000). P11473. Potency, µM, most hits filed as inhibitors. VDR-SRC2-3 peptide fluorescence polarization, 2 h
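Reagent solutions, kept cold and dark, are dispensed first; compounds are then pinned in at 23 nl, plates briefly spun, and incubated 2 h at ambient temperature. Inhibition of VDR–SRC2-3 peptide binding is read by fluorescence polarization.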
KAT2A inh: inhibitors of human GCN5L2 histone acetyltransferase; AID 504327; GCN5L2 HAT assay, ThioGlo1 CoA-SH fluorescence; Potency, µM (series often up to 58.9 µM), usual class: inhibitors; Q92830; actives 0.21% (n = 390,000)
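Titration-based screen in which CoA formation is detected via maleimide probe ThioGlo1 (50uM) turning fluorescent on thiol reaction; substrates H3(1-25) 75uM and acetyl-CoA 70uM, GCN5L2 20nM, 20 min incubation at room temperature.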
TDP1 cell CPT: growth inhibition of DT40 Tdp1-/-;hTDP1 cells with camptothecin (screen for TDP1 inhibitors). actives 12% (n = 420,000). chicken DT40 Tdp1-/-;hTDP1 cells + 20 nM CPT, ATP luminescence, 48 h. Potency, µM (series often up to 46.2 µM), hits mostly inhibitors; note: nearly all actives have a fitted effect of over 55% in size
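Chicken DT40 Tdp1-/- cells stably complemented with human TDP1 were seeded at 400 cells/well in medium containing 20 nM camptothecin, exposed to pin-transferred compounds, and grown at 37 °C for at least 48 hr. Viability was read as ATP luminescence.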
PLK1 PBD inh: PLK1 (human) polo-box domain binding inhibition | actives 2.8% (n = 360,000) | Potency, µM, hits mostly inhibitors | Plk1 PBD binding of FITC phosphopeptide, fluorescence polarization | AID 720504 | P53350; note: series mostly up to about 57 µM; nearly all actives have a fitted effect of over 65% in size
Target sequence (P53350 whole entry, looked up, the tested form may be a part): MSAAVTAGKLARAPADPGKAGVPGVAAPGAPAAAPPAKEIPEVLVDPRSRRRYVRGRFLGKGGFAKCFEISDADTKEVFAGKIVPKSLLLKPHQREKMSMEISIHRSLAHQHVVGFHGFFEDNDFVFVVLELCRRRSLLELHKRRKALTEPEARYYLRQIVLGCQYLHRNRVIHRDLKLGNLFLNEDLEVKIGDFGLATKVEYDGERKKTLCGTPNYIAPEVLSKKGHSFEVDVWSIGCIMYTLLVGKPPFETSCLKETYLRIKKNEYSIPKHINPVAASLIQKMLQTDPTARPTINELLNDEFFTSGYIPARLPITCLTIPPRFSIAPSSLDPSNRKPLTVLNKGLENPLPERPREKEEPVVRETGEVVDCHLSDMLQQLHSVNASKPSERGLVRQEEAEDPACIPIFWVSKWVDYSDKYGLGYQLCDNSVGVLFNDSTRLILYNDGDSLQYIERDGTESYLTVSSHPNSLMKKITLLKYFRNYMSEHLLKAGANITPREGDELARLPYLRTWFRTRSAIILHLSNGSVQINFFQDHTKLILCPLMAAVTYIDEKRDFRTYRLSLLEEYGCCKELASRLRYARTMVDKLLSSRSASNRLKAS
Each line names hits and unclear results; the compound was inactive in the other large screens; ! = not confirmed by another sample. Calls come from the whole dose curve; as a rule, active = well fitted curve in the direction sought with a large enough effect; inconclusive = small, poorly fitted or top-dose-only effect, or another doubt; inactive = no such curve, though single readings can be large; an effect the other way counts as inactive or inconclusive.

COC(=O)c1cc(S(=O)(=O)NCCc2ccc(C)cc2)c[nH]1	DT40 TDP1 no CPT inconclusive, TDP1 cell CPT inconclusive (no result: TDP1 block)
O=C(/C(=C/O)N=Nc1ccc(Cl)cc1)c1ccncc1	DT40 TDP1 no CPT 26µM, VDR inh inconclusive, TDP1 cell CPT 15µM, PLK1 PBD inh inconclusive
CCCCN(C)S(=O)(=O)c1ccc(C(=O)Nc2nnc(-c3ccco3)o2)cc1	DT40 TDP1 no CPT 6.5µM, TDP1 cell CPT 7.3µM
O=C(O)c1ccc(B(O)O)cc1	DT40 TDP1 no CPT inconclusive (no result: KAT2A inh, PLK1 PBD inh)
Cc1ccc(CNC(=O)CSCc2ccccc2C)cc1	TDP1 cell CPT inconclusive (no result: PLK1 PBD inh)
COCCCNC(=O)CC1C[C@H](C(=O)N2CCOCC2)[C@@]2(C)c3[nH]c4ccc(OC)cc4c3CCN2C1=O (some centres undefined)	TDP1 cell CPT inconclusive
O=C(O)c1ccccc1NS(=O)(=O)c1ccc(N/N=C/c2cccc(O)c2O)c([N+](=O)[O-])c1	PLK1 PBD inh inconclusive (no result: TDP1 block, KAT2A inh)
COc1cccc(OC)c1CN1CCCC(C(=O)c2ccccc2SC)C1 (centres undefined)	DT40 TDP1 no CPT 20.6µM, TDP1 cell CPT 16.4µM
Cc1cc(C)cc([N+](=O)[O-])c1	none (no result: DT40 TDP1 no CPT, VDR inh, KAT2A inh, TDP1 cell CPT, PLK1 PBD inh)
CC(C)Oc1ccc(CNC(=O)c2cc3ccccn3n2)cc1	none (no result: PLK1 PBD inh)
CC(=O)OC(C)OC(=O)C(C)c1ccc(-c2ccccc2)c(F)c1 (centres undefined)	none (no result: TDP1 block, VDR inh, KAT2A inh, PLK1 PBD inh)
COC(=O)C/C=C\[C@@H](C)[C@H]1C=C[C@H](O)[C@@H](CO)O1	none (no result: DT40 TDP1 no CPT, VDR inh, KAT2A inh, TDP1 cell CPT, PLK1 PBD inh)
CCCNC(=O)C1CCC(Cn2c(=O)c3sccc3n(CC(=O)NCc3cccc(OC)c3OC)c2=O)CC1 (centres undefined)	DT40 TDP1 no CPT 4.1µM, TDP1 cell CPT inconclusive (no result: PLK1 PBD inh)
Cc1nc2scc(C)n2c(=O)c1S(=O)(=O)NCCc1ccccc1	DT40 TDP1 no CPT inconclusive, VDR inh inconclusive, TDP1 cell CPT inconclusive, PLK1 PBD inh 12µM
COc1ccc(NC(=O)c2cc(S(=O)(=O)N(Cc3ccccc3)c3ccccc3)ccc2Cl)cn1	DT40 TDP1 no CPT inconclusive
CCCCc1cc2ccccc2c(OCCN(C)C)n1	DT40 TDP1 no CPT inconclusive, KAT2A inh inconclusive, TDP1 cell CPT 9µM!
Cc1cc(OCCn2ccnc2)cc(C)c1Cl	DT40 TDP1 no CPT inconclusive
O=C(c1cccs1)N(Cc1ccco1)Cc1cc2ccccc2[nH]c1=O	DT40 TDP1 no CPT inconclusive, TDP1 cell CPT inconclusive, PLK1 PBD inh 27µM
COc1cc(NC(=O)C2CC(c3cccc(OC)c3OC)=NO2)cc(OC)c1OC (centres undefined)	DT40 TDP1 no CPT 16µM, TDP1 cell CPT 14µM
Cn1ccc(NC(=O)c2ccc([N+](=O)[O-])cc2)n1	none
COc1ccc(CCN2C(=O)C(Oc3ccccc3C)C2c2ccc3c(c2)OCO3)cc1OC (centres undefined)	DT40 TDP1 no CPT 16µM, TDP1 cell CPT 13µM
C[C@H]1CN([C@@H](C)CO)C(=O)c2cc(C#CC3CCCC3)cnc2O[C@H]1CN(C)C(=O)Cc1ccccn1	none (no result: TDP1 block, VDR inh, KAT2A inh)
CCN1C(=O)[C@H]2[C@@H](c3ccc(-c4ccc(Cl)c(Cl)c4)c(OC)c3)N[C@@](C)(C(=O)OC)[C@H]2C1=O	DT40 TDP1 no CPT 6.5µM, TDP1 cell CPT 4.6µM
C=CCN(C(=O)CCC(=O)Nc1cc(C)on1)C(C(=O)NC1CCCC1)c1ccc(OC)cc1OC (centres undefined)	none (no result: TDP1 block)
CC(NCCC(Cc1ccccc1)c1ccco1)c1ccccc1 (centres undefined)	DT40 TDP1 no CPT inconclusive, TDP1 cell CPT inconclusive, PLK1 PBD inh 30µM (no result: TDP1 block)

Assay outcomes as filed in PubChem.
